Holding throughout (assay): NCI-60 one-dose screen, 48 h (100 = growth as untreated, 0 = no growth, -100 = all killed)
What all share (conditions): 10 µM unless noted

The subject of experiment [1] is HCT-15 colon.
In experiment [2] the test system is HT29 colon.
Experiment [3] deals with SNB-75 CNS.
In experiment [4] the test system is SNB-19 CNS.
For experiment [5], the system named is U251 CNS.
Experiment [6] has as its system PC-3 prostate.
For experiment [7], the system named is SK-MEL-5 melanoma.
Experiment [8] deals with UACC-62 melanoma.
Experiment [9] relates to LOX IMVI melanoma.
For experiment [10], the system named is SK-MEL-28 melanoma.
In experiment [11] the test system is SK-MEL-2 melanoma.
Experiment [12] relates to EKVX NSCLC.
Experiment [13] relates to SN12C renal.
The subject of experiment [14] is UO-31 renal.
Experiment [15] relates to TK-10 renal.
In experiment [16] the test system is ACHN renal.
Experiment [17] concerns CAKI-1 renal.
Experiment [18] relates to A498 renal.
In experiment [19] the test system is CCRF-CEM leukemia.
Experiment [20] concerns MOLT-4 leukemia.

The panel holds about 83,000 compounds, 20% with a hit somewhere; the sample as a whole holds those more often.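 The endpoint reported here, percent growth, reads 100 for growth as untreated, 0 for no net growth and -100 for all cells dead.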 A number with no mark means an inactive call. Active and inactive are the calls of the source. The calls were made as follows: active = growth percent below 10; inactive = the rest.

Consider `C=C(C)[C@@H]1CC[C@]2(C(=O)NC3CCCCC3)CC[C@]3(C)[C@H](CC[C@@H]4[C@@]5(C)CC[C@H](N)C(C)(C)[C@@H]5CC[C@]43C)[C@@H]12`, for which the growth in experiment [1] was 39%; in experiment [2], 71.8%; in experiment [3], 83.9%; in experiment [4] it was 103%; in experiment [5] it was 88.8%; in [6], 72.8%. In addition, the growth was 92.7% in experiment [7]; 104% in [8]; -75.1% (active) in [9]; 109% in experiment [10]; 105% in [11]; 90.7% in experiment [12]. The growth in experiment [13] was 102%; in experiment [14] it was 80.4%; in [15], 124%; in experiment [16], 104%; in [17], 65.4%; in [18], 118%. In addition, the growth was 79.4% in [19] and 64.5% in experiment [20].

With `Cc1ccc(C(=O)CSc2nc3ccccc3c(=O)n2C)cc1`, the growth is 94.5% in [1]; 111% in experiment [2]; 75.5% in experiment [3]; 94.9% in [4]; 94.6% in [5]; 88.5% in experiment [6]. For the same molecule, the growth in experiment [7] is 81.4%; in experiment [8], 70.3%; in [9], 93%; in experiment [10], 101%; in experiment [11], 95.7%; in experiment [12], 71.5%. In addition, the growth was 94.2% in [13]; 56.6% in [14]; 134% in [15]; 83.7% in experiment [16]; 72.7% in experiment [17]; 99.8% in experiment [18]. The growth is 83.6% in [19] and 88% in experiment [20].

On to `COc1ccc(C(=O)c2c(N)c(C#N)cn2-c2ccc(Cl)cc2Cl)cc1`, for which the growth in [1] is 99.3%; in experiment [2], 98.5%; in [3], 91%; in [4], 93.1%; in [5] it was 99.2%; in [6], 95.7%. Moreover, the growth in experiment [7] was 98.7%; in experiment [8] it was 89.6%; in [9], 84%; in [10] it was 97.9%; in experiment [11], 97%; in [12], 93.6%. In addition, the growth in experiment [13] was 100%; in experiment [14], 84.5%; in [15], 105%; in experiment [16] it was 98.1%; in experiment [17], 91.7%; in experiment [18], 109%. The growth in experiment [19] was 101%; in experiment [20] it was 90.7%.

Consider `Oc1[nH]c2ccc(Cl)cc2c1N=Nc1nc(N=Nc2c(O)[nH]c3ccc(Cl)cc23)nc(N2CCCCC2)n1`, for which the growth is 88.4% in [1]; 39.3% in [2]; 95.3% in [3]; 42.1% in experiment [4]; 19.8% in [5]; 19.5% in experiment [6]. Further, the growth is 87% in experiment [7]; 88.5% in [8]; 24.6% in [9]; 97.5% in experiment [10]; 86.7% in experiment [11]; 50.8% in experiment [12]. The growth in experiment [13] is 42.5%; in experiment [14] it was 86.7%; in [15], 121%; in experiment [16], 88.6%; in [17], 88.1%; in experiment [18], 94.2%. Further, the results for the growth in [19] and in [20] were 9.81% (active) and 22.1%, respectively.

Turning to `C#CCOc1cccc(-c2nc(N)nc(Nc3ccccc3SSc3ccccc3Nc3nc(N)nc(-c4cccc(OCC#C)c4)n3)n2)c1`, the growth in [1] was 28.6%; in experiment [2], 96.9%; in experiment [3], 27.7%; in experiment [4], -9.77% (active); in experiment [5] it was -48.9% (active); in [6], 7.33% (active). Also, the growth was 57.3% in experiment [7]; 63.9% in experiment [8]; -52.8% (active) in experiment [9]; 88.9% in [10]; 96.3% in [11]; 37.3% in experiment [12]. The growth in experiment [13] is 1.17% (active); in experiment [14] it was -78.6% (active); in experiment [15], 134%; in experiment [16], -76.4% (active); in [17] it was 29.1%; in experiment [18], 73%. Also, the growth in [19] is 30.6%; in experiment [20], 44%.

As for `CCCCCCNC(=O)Oc1ccc(/C(=C(/C)c2ccc(Cl)cc2)c2ccc(OCCN3CCCCCC3)cc2)cc1`, the growth in [1] was 9.59% (active); in experiment [2] it was 21.3%; in experiment [3] it was 99.6%; in experiment [4] it was 68.4%; in experiment [5] it was 55.8%; in [6], 49.2%. Further, the growth in experiment [7] is 73.6%; in [8], 63.8%; in experiment [9], 32.8%; in experiment [10], 84%; in experiment [11], 108%; in experiment [12], 76.8%. Besides, the growth in [13] is 70%; in [14], 51.8%; in [15], 95.8%; in [16], 87.3%; in experiment [17], 64.9%; in experiment [18] it was 74.5%. Moreover, the growth is 46.2% in [19] and 33.3% in [20].

In the case of `C=C(C=O)[C@@H]1CC[C@]2(C(=O)O)CC[C@]3(C)C(CC[C@@H]4[C@@](C)(CCC#N)[C@H](C(=C)C=O)CC[C@]43C)[C@@H]12` (stereo not given in full), the growth is 4.88% (active) in experiment [1]; 0.538% (active) in [2]; 59% in [3]; 62.7% in [4]; 5.39% (active) in experiment [5]; 30.3% in [6]. Moreover, the growth in experiment [7] is 26.3%; in experiment [8] it was 30.9%; in experiment [9], -81.7% (active); in experiment [10], -5.57% (active); in experiment [11], 61.1%; in [12], 100%. For the same molecule, the growth was 66.4% in experiment [13]; 32.8% in experiment [14]; 128% in experiment [15]; 51.8% in [16]; 17.8% in experiment [17]; 96.9% in experiment [18]. The growth in experiment [19] was 2.89% (active); in experiment [20] it was 5.55% (active).

With `CCN(CC)c1ccc(/C=N/NC(=O)c2ccc(NS(C)(=O)=O)cc2)cc1`, the growth was 20.4% in experiment [1]; 32.1% in experiment [2]; 73.3% in [3]; 39.2% in experiment [4]; 31.1% in experiment [5]; 37.2% in experiment [6]. Also, the growth in experiment [7] was 4.46% (active); in experiment [8], 12.3%; in experiment [9], 9.94% (active); in [10] it was 23.8%; in [11] it was 40.1%; in experiment [12], 22.4%. Also, the growth in [13] was 37.5%; in experiment [14], 15.7%; in experiment [15], 48.3%; in experiment [16], 10.9%; in [17], 25.2%; in experiment [18] it was 40.1%. For the same molecule, the figures for the growth in experiment [19] and in experiment [20] were 13% and 14.4%, respectively.

Source of the values: PubChem BioAssay (NCI).
